# Laboratory results: PubChem BioAssay
# The source made the active and inactive calls. Unless noted, how the calls were made is not given here.
# Assays:
# [1] = compounds binding Alexa647 anti-His antibody – biochemical, small-molecule microarray, 635 nm fluorescence, artefact control for SMM control protein annotation, primary screen (AID 1128); conditions: higher = more signal;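 further: score merges feature fluorescence with signal-to-noise for each printed compound spot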
# [2] = system: Human papillomavirus type 1a E7 protein (residues 1-88); experiment: HPV1a E7 small-molecule binders, primary screen, biochemical, small-molecule microarray, residues 1-88, 635 nm (AID 1129); conditions: small-molecule microarray binding, fluorescence 635 nm; higher = more signal
# [3] = biological target: Focal adhesion kinase 1 (Homo sapiens) (UniProt Q05397); experiment: PTK2 protein binding on printed compound slides – biochemical, small-molecule microarray, 635/667 nm fluorescence, BSA, DTT, primary screen (AID 1130); conditions: 635 nm fluorescence, higher = more signal;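 further: composite of spot emission at 667 nm and signal to noise over triplicate slides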
# Chain of Focal adhesion kinase 1 (Homo sapiens) (Q05397 whole entry, looked up): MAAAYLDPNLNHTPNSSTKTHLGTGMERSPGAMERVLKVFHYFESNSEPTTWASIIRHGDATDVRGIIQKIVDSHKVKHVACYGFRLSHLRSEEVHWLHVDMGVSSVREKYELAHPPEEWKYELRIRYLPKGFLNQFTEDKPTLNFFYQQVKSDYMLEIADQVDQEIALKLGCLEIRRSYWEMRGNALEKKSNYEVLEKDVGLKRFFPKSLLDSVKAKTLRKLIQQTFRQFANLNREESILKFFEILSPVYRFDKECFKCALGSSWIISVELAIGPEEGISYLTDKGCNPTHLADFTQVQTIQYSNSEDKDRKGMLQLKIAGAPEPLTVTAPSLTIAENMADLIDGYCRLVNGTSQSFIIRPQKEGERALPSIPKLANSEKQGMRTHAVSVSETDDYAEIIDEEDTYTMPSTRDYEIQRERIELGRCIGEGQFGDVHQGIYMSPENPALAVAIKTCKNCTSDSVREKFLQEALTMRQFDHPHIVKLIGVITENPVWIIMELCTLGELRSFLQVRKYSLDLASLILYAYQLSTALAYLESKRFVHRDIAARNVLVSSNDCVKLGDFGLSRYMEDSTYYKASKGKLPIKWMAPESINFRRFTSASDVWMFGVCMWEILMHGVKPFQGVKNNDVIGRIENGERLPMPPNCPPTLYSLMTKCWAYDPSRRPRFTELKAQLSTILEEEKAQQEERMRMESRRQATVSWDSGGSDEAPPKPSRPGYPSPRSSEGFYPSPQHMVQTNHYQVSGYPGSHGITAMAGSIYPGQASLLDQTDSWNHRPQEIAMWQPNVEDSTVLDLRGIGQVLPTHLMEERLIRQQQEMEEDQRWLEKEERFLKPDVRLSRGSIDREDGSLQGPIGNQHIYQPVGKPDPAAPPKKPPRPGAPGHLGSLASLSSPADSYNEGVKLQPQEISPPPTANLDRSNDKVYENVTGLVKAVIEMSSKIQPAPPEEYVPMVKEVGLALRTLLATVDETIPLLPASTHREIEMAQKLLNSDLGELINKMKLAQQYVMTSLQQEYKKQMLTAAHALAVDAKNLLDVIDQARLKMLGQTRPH
# [4] = system: Fibrinogen (Alexa647-labelled); experiment: Alexa647-fibrinogen binding to printed small molecules – biochemical, small-molecule microarray, 635/667 nm fluorescence, artefact control for SMM control-protein annotation, profiling panel (AID 1131); conditions: fibrinogen-A647 binding fluorescence, higher = more signal;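 further: z-score merges 667 nm fluorescence with per-spot signal-to-noise over triplicate slides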
# [5] = biological target: Follistatin (Homo sapiens) (UniProt P19883); experiment: FST protein binding to printed compounds – biochemical, small-molecule microarray, 635/667 nm fluorescence, primary screen (AID 1132); conditions: 635 nm fluorescence, higher = more signal
# Chain of Follistatin (Homo sapiens) (P19883 whole entry, looked up): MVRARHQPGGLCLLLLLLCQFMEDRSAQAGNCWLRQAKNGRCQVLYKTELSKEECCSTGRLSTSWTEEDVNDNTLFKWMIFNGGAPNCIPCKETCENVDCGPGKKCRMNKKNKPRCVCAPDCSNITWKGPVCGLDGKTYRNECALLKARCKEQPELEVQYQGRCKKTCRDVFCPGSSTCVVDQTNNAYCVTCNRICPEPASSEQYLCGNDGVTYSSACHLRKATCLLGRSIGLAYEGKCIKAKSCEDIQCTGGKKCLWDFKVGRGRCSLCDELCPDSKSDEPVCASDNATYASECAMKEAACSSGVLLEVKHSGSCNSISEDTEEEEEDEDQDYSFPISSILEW
# [6] = biological target: Fibroblast growth factor 2 (Homo sapiens) (UniProt P09038); experiment: basic fibroblast growth factor binding to printed compounds – biochemical, small-molecule microarray, 635/667 nm fluorescence, primary screen (AID 1133); conditions: FGF2, fluorescence 635/667, higher = more signal
# Chain of Fibroblast growth factor 2 (Homo sapiens) (P09038 whole entry, looked up): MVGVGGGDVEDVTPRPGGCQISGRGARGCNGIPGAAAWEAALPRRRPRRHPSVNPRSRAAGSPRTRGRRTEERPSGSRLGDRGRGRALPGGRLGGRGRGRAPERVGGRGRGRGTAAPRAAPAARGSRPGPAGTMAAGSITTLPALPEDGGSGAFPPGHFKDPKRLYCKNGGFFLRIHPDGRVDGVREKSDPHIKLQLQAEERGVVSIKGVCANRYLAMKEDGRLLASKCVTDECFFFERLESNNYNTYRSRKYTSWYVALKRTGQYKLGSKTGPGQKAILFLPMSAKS
# [7] = JC-1 mitochondrial potential readout, lung cancer cells – cell-based, A549, JC-1 fluorescence, basal, 24 h, 100 nL, profiling panel (AID 1138); conditions: higher = more signal;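 further: A549 lung adenocarcinoma cells under basal conditions with no added stimulus; test concentration not given here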
# Lefty1 = Lefty1 protein binding to printed compounds – biochemical, small-molecule microarray, 635/667 nm fluorescence, primary screen (AID 1139); conditions: fluorescence 635/667, higher = more signal
# [8] = system: wheat germ agglutinin (Triticum aestivum), Alexa647-labelled; experiment: Alexa647-WGA lectin binding to printed small molecules – biochemical, small-molecule microarray, 635/667 nm fluorescence, artefact control for SMM control-protein annotation, profiling panel (AID 1140); conditions: WGA-A647 binding, 635 nm fluorescence, higher = more signal;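 further: score merges 667 nm feature emission with signal to noise over triplicate slides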
# [9] = biological target: Luciferin 4-monooxygenase (Photinus pyralis) (UniProt P08659); experiment: inhibition of purified Photinus pyralis luciferase – biochemical, luminescence, purified enzyme, 2006 set, primary screen (AID 1141); conditions: purified firefly luciferase, SteadyGlo luminescence, 30 min; higher = more signal, called active from +8 up or from −8 down;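 further: cell-free assay with purified firefly luciferase at 100 ng per well in PBS; test concentration not given here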
# Chain of Luciferin 4-monooxygenase (Photinus pyralis) (P08659 whole entry, looked up): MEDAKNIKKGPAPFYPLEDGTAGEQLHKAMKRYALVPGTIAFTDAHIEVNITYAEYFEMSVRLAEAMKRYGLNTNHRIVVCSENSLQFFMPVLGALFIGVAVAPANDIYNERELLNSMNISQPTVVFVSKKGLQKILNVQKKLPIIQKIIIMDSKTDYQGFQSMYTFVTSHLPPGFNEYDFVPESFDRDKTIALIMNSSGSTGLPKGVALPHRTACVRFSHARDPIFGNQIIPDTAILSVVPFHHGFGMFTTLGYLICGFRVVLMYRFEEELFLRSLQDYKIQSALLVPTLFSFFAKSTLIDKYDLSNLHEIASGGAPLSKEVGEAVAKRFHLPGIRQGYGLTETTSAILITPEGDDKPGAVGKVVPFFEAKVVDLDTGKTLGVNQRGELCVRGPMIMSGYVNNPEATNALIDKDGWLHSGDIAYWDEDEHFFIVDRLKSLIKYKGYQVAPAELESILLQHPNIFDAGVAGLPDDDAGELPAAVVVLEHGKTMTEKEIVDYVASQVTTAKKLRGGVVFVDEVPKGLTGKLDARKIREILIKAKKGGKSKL
# [10] = system: Wnt5a (protein binding on small-molecule microarray); experiment: small molecules binding Wnt5a protein – biophysical, small-molecule microarray, 635/667 nm fluorescence, primary screen (AID 1142); conditions: 635 nm fluorescence, higher = more signal;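 further: fluorescence read at 667 nm with signal to noise per printed feature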
# [11] = ATP-based viability of Huh7 replicon cells – cell-based, CellTiter-Glo luminescence, basal, 48 h, cytotoxicity control for HCV replication inhibitor project, primary screen (AID 1143); conditions: higher = more signal, called active from +8 up or from −8 down;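 further: Huh7 hepatoma cells carrying a hepatitis C replication reporter with no stimulus; test concentration not given here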
# [12] = Pseudomonas biofilm growth suppression – PAO1 strain, BacTiter-Glo luminescence, LB-PBS, primary screen (AID 1144); conditions: P. aeruginosa PAO1 biofilm, 12 h, higher = more signal
# [13] = basal CRE-LacZ reporter activity in PC12 – cell-based, unstimulated, primary screen (AID 1145); conditions: no forskolin, luminescence, 4.5 h, higher = more signal, called active from +8 up or from −8 down
# [14] = forskolin-driven CRE-LacZ activity in PC12 – cell-based, CRE-LacZ reporter, forskolin-stimulated, primary screen (AID 1146); conditions: luminescence, 4.5 h, higher = more signal, called active from +8 up or from −8 down;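 further: PC12 cells with 6xCRE LacZ reporter stimulated by forskolin 10 µM; beta-galactosidase reporter signal reflecting CREB driven transcription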
# [15] = biological target: Streptavidin (Streptomyces avidinii) (UniProt P22629); experiment: compounds binding control protein streptavidin – biophysical, small-molecule microarray, 635/667 nm fluorescence, artefact control for SMM compound annotation, primary screen (AID 1147); conditions: higher = more signal;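 further: signal reflects streptavidin binding to arrayed compounds as a control protein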
# Chain of Streptavidin (Streptomyces avidinii) (P22629 whole entry, looked up): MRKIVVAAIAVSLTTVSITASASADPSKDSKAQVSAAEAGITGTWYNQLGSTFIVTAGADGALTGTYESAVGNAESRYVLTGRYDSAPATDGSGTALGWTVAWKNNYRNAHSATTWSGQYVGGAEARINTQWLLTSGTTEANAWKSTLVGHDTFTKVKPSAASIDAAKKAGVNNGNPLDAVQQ
# [16] = probe aInhba binding on compound microarray – biochemical, small-molecule microarray, 635/667 nm fluorescence, primary screen (AID 1148); conditions: higher = more signal;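 further: score merges 667nm spot fluorescence with signal-to-noise for antibody binding to printed compounds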
# Torsin-1A (Homo sapiens) [17] = biological target: Torsin-1A (Homo sapiens) (UniProt O14656); experiment: TOR1A wild-type binding on microarray – cell lysate, small-molecule microarray, lysate, 635/667 nm, primary screen (AID 1149); conditions: COS7 hTOR1A-WT lysate, 635 nm fluorescence, higher = more signal
# Chain of Torsin-1A (Homo sapiens) (O14656 whole entry, looked up): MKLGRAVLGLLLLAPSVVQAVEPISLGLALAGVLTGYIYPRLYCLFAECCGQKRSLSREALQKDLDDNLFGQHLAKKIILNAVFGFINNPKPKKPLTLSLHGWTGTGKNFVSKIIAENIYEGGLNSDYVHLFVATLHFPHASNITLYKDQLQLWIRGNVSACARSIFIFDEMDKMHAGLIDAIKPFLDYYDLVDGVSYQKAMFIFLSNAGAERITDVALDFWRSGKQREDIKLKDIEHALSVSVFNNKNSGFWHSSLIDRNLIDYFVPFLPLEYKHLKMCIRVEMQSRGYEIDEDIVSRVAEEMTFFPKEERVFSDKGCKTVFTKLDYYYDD
# Torsin-1A (Homo sapiens) [18] = biological target: Torsin-1A (Homo sapiens) (UniProt O14656); experiment: torsin A mutant lysate binding on microarrays – cell lysate, small-molecule microarray, COS7 lysate, 635/667 nm fluorescence, primary screen (AID 1150); conditions: COS7 hTOR1A mutant lysate, 635 nm fluorescence, higher = more signal;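 further: score pools 667 nm emission and signal to noise measuring lysate protein binding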
# [19] = system: Sonic hedgehog protein (Shh); experiment: Sonic hedgehog microarray binding compounds – biochemical, small-molecule microarray, 635/667 nm fluorescence, primary screen (AID 1151); conditions: 635 nm fluorescence, higher = more signal;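 further: Shh protein binding to compounds spotted on small-molecule microarray slides; score combines spot fluorescence intensity with signal-to-noise across triplicate slides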
SMILES,composite z-score [1],composite z-score [2],composite z-score [3],composite z-score [4],composite z-score [5],composite z-score [6],z-score [7],composite z-score (Lefty1),composite z-score [8],z-score [9],composite z-score [10],z-score [11],z-score [12],z-score [13],z-score [14],composite z-score [15],composite z-score [16],composite z-score (Torsin-1A (Homo sapiens) [17]),composite z-score (Torsin-1A (Homo sapiens) [18]),composite z-score [19]
C[n+]1ccc2ccc(O)cc2c1,1.81,-0.495,0.132,-0.399,1.37,1.68,-0.924,1.54,-0.37,0.591 (inactive),0.247,-0.289 (inactive),0.125 (inactive),0.389 (inactive),-0.287 (inactive),-0.426,-0.0405,2.27,1.19,1.95
CCCC[C@H]1OB(O)C[C@H]2C1=C(C)Cn1c(=O)n(-c3ccccc3)c(=O)n12,0.247,0.299,-0.144,-0.0265,0.415,0.321,-0.281,0.493,0.0939,0.169 (inactive),0.0677,0.007 (inactive),-0.444 (inactive),0.222 (inactive),-0.251 (inactive),-0.124,0.0301,0.363,-0.0931,0.759
COCCOC(=O)N1C(=O)[C@@]2(c3ccccc31)[C@H](C(=O)N1CCCCCCC1)[C@H]1C(=O)O[C@H](c3ccccc3)[C@H](c3ccccc3)N1[C@@H]2c1ccccc1OCCO,2.04,1.27,1.26,0.802,1.47,0.662,-0.647,1.47,1.53,0.131 (inactive),1.09,-2.56 (inactive),-0.699 (inactive),0.0384 (inactive),0.207 (inactive),2.79,1.76,1.27,1.76,1.3
C=CCC(OC(C)=O)[C@@H]1[C@@H](N(Cc2cc3ccccc3o2)C(=O)c2ccc(C)cc2)c2cc(OCCCO)ccc2N1C(=O)c1ccc(-c2ccccc2)cc1 (stereo not given in full),-0.277,0.0357,0.13,0.122,0.714,-0.206,0.291,0.239,0.107,0.352 (inactive),-0.221,-2.92 (inactive),-2.16 (inactive),2.76 (inactive),-1.12 (inactive),0.0073,0.295,0.308,-0.264,0.158
Oc1ccc2cc[n+](Cc3cccc(OC(F)(F)F)c3)cc2c1,0.644,0.0093,0.295,-0.0505,1.33,1.51,0.579,1.38,-0.0259,-0.256 (inactive),0.112,0.202 (inactive),-0.452 (inactive),-0.0243 (inactive),-0.668 (inactive),0.1,-0.255,0.0193,-0.527,1.89
CC(C)C(O)C1C=CC2C(=O)N(C)C(=O)C2N1N1CCCCC1 (stereo not given),-0.0134,1.11,0.776,0.447,0.336,0.329,-0.115,-0.146,0.763,-0.686 (inactive),-0.0226,0.788 (inactive),-0.775 (inactive),-0.133 (inactive),0.0399 (inactive),0.482,-0.0704,-0.0881,1.29,0.192
COc1ccc(CCNC(=O)[C@@]2(C)c3ccccc3C(=O)N(Cc3ccccc3)[C@H]2c2ccc(CO)cc2)cc1,1.01,1.29,0.652,1,1.45,1.42,-1.72,1.57,0.62,1.11 (inactive),0.968,-5.28 (inactive),-2.01 (inactive),0.208 (inactive),0.303 (inactive),1.3,0.122,2.07,1.67,2.16
C=CCNC(=O)[C@@H]1[C@H]2C(=O)O[C@H](c3ccccc3)[C@H](c3ccccc3)N2[C@H](c2ccccc2OCCO)[C@@]12C(=O)N(C(=O)OCCOC)c1ccc(C#CCC(C(=O)OC)C(=O)OC)cc12,1.39,1.23,1.25,0.896,1.04,1.42,-0.453,1.11,1.12,0.112 (inactive),0.978,-5.68 (inactive),0.0376 (inactive),-0.195 (inactive),-0.569 (inactive),1.63,0.86,0.612,1.56,2.04
COc1ccc([Si](C)(C)[C@@H]2[C@@H](CCO)O[C@]3(C(=O)N(Cc4cccc(N5CCCCC5=O)c4)c4ccccc43)[C@H]2C)cc1,0.49,1.17,0.0366,0.825,1.01,0.885,-0.425,0.883,0.746,-0.724 (inactive),-0.0438,-7.9 (inactive),0.671 (inactive),15.5 (active),0.456 (inactive),-0.276,-0.024,0.38,0.965,1.27
C=C(CCCC)/C(=C/C[C@@H](OC(=O)c1ccncc1)c1ccc(CO)o1)c1cc(C(=O)OC)ccc1OC,1.94,1.23,0.129,0.889,1.16,0.622,-0.108,1.57,1.18,-3.31 (inactive),0.079,-0.605 (inactive),0.363 (inactive),6.18 (inactive),4.24 (inactive),0.707,0.027,0.394,1.23,1.97
